# High-throughput results as filed in PubChem BioAssay.
# Shown are actives, neighbours in structure and some others; about 3.6% of the full set was active somewhere.
# mHTT-CaM PPI inh: mutant huntingtin-calmodulin interaction inhibitors – biochemical, AlphaScreen, primary screen. inhibition, % at 15 µM. AlphaScreen His-mHTT/GST-CaM binding, luminescence. hit rate 3.6% among 190,000. P42858;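 note: 0% = both proteins with DMSO and 100% = one protein alone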
# Pf apPOL block: Pf-apPOL inhibitors, biochemical, fluorescence. AID 1794808, 2022. Plasmodium falciparum apicoplast DNA polymerase (apPOL). Recombinant Pf-apPOL, molecular beacon fluorescence, 1.5 h. inhibition, % at 10 µM. hit rate 0.25% among 210,000
# * marks the source's active call; other numbers are inactive results; nt = no result shown; ! = a repeat was not active. Cut-off read from the data, not from the text of the source: active = inhibition above about 50%; inactive = the rest.
SMILES,mHTT-CaM PPI inh,Pf apPOL block
Cn1cc(Br)c(C(=O)Nc2ccc(Br)cc2)n1,-15,-4
COc1c(C(=O)N2CCN(c3ccccc3)CC2)sc2cccc(F)c12,64*,0
CSC1=NSC2=NC(=O)/C(=C\c3ccc(Br)o3)C(=N)N12,35,-2
Cc1cc(O)c2c(c1)OC(=Cc1ccc(Br)cc1)C2=O,43,-14
COc1nc(-c2cccs2)cc(-c2ccc(C)cc2)c1C#N,-36,53*
COCCN=C1Nc2ccccc2CNC12CCN(C(=O)Nc1ccc(Cl)cc1F)C2 (centres undefined),19,-2
COc1cccc(-n2nc(C(=O)N3CCN(c4cccc(Cl)c4)CC3)c3ccccc3c2=O)c1,61*,-2
O=C(Nc1cc(F)ccc1F)N1CCC2(CC1)Nc1cc(F)ccc1-n1cccc12,59*,-12
COc1ccc(C(C[N+](=O)[O-])c2c(C)[nH]c3ccccc23)cc1OC (centres undefined),50,-7
O=C(Nc1nc2ccccc2[nH]1)c1ccc2c(c1)OCO2,4,0
O=c1c2c(nc(SCc3cccc(F)c3)n1-c1ccc([N+](=O)[O-])cc1)CCS2,17,4
COCCN=C1Nc2ccccc2NC12CCCN(C(=O)c1ccc(C)nc1)C2 (centres undefined),2,-5
Cc1ccc(C2CC(c3ccccc3)n3ncnc3N2)cc1 (centres undefined),-6,-2
Cc1ccc2c(c1)nc(SCC(=O)c1ccc(-c3ccccc3)cc1)n2C,-1,-4
O=C(NCc1ccco1)c1cc(C(=O)NCc2ccco2)cc([N+](=O)[O-])c1,3,-4
COc1ccc(CNC(=O)c2cc3n(n2)CCCN(Cc2ccccc2)C3=O)cc1,-11,2
N#Cc1c(Cl)c(Cl)c(Cl)c(Cl)c1C#N,nt,-6
CCOc1ccc(/C=C(\C#N)c2nc3ccccc3s2)cc1OC,-12,-2
COc1ccccc1NC(=O)C1CCCN(c2nccc3sccc23)C1 (centres undefined),9,-7
Cc1ccc(NC(=O)c2cccnc2N(C)C)c(F)c1,-7,4
O=C(COc1ccc(F)cc1)N1CCC(n2nc(-c3ccsc3)ccc2=O)CC1,92*,-4
OC(C#Cc1ccccc1)c1ccco1 (centres undefined),100*,70*
Oc1c(C=NCc2ccccc2)[nH]c2ccc(Br)c(Cl)c12,36,8
CCCn1c(=O)c(C(N)=NO)nn(-c2cccc(C(F)(F)F)c2)c1=O,nt,3
CCOc1ccc(C(=O)N2CCC(Cc3nc4cccnc4n3CC)C2)cc1 (centres undefined),5,-9
SMILES,mHTT-CaM PPI inh,Pf apPOL block
CCN1CCn2c3c(c4cc(Cl)ccc42)CCCC31 (centres undefined),21,-5
N#CC(C#N)=CNc1cc(F)ccc1F,-3,nt
COCCn1cc2c3c(cccc31)CN(C(=O)c1ccc(C)cc1)CC2,68*,-7
Cc1cccc(C2=NN(c3ccc(Br)cc3)[C@@H](C(=O)N3CCOC3=O)[C@@H]2c2ccc(F)cc2)c1,76*,-7
COc1ccc(CNC(=O)C2(C)CCCN(C(=O)c3ccco3)C2)cc1 (centres undefined),0,3
O=C(COc1ccccc1)NCCNc1ccc(Nc2ccccn2)nn1,87*,-10
COc1cc(Br)c(/C=C/c2ccc3cccc(O)c3n2)cc1OC,35,-5
Cc1cc(Nc2ccc(C(N)=O)cc2)nc(-n2nc(C)cc2C)n1,95*,4
CC(=O)N1CC(=O)NC(=Cc2cccnc2)C1=O,nt,52*
O=C(Cc1ccccc1F)N1CCC(c2nc(-c3ccccc3)no2)C1 (centres undefined),11,-7
CCOc1c(C)cc(S(=O)(=O)NCc2ccsc2)cc1C,-17,-2
COc1cc(C2C(C#N)=C(N)Oc3n[nH]c(-c4cccs4)c32)ccc1O (centres undefined),24,-5
CCC(=O)Nc1cc2nn(-c3ccc(Cl)cc3)nc2cc1C,-2,-8
OCCN(CCO)c1nc(N2CCCCC2)c2nc(N(CCO)CCO)nc(N3CCCCC3)c2n1,nt,61*
COc1cc2c(cc1OC)C(C(=O)Nc1ccc(F)cc1)C1c3ccccc3CCN1C2=O (centres undefined),9,0
CC(=O)N1CCC2(CC1)N=C(c1ccc(F)cc1)CC(c1cc(Cl)ccc1O)N2 (centres undefined),3,-4
COc1cccc(C2NC(=O)C(=O)C2=C(O)c2ccc(C)cc2)c1 (centres undefined),3,-12
Cc1ccc(Cl)cc1N1CCN(CC(O)COc2ccccc2[N+](=O)[O-])CC1 (centres undefined),91*,6
O=C1NC2=C(C(=O)c3ccccc32)C(c2ccccc2)N1 (centres undefined),28,-64
CCc1ccc(NC(=O)CN2CCc3ccccc3C2C(=O)N2CCCC2)cc1 (centres undefined),26,-5
Cc1cc(O)c(N=Cc2cc3c(cc2[N+](=O)[O-])OCO3)cc1C,70*,2
COc1cc(C2CC(=O)Nc3cc(C)c(C)cc32)cc(Br)c1OC (centres undefined),98*,-8
CCn1cc(C2=CCN(C(=O)Nc3ccc4c(c3)OCCO4)CC2)c2cccnc21,34,-4
O=C(Nc1ccc(Cn2cncn2)cc1)c1cccs1,1,-2
CCOc1ccc(-c2csc(=Nc3ccccc3)n2CCN2CCOCC2)cc1,22,-3
SMILES,mHTT-CaM PPI inh,Pf apPOL block
COc1ccc(OC)c(Nc2ncc3c(n2)CCN(Cc2cccc(C)c2)C3)c1,64*,-3
O=C(c1ccco1)N1CCC(c2ccn3ncc(C(=O)N4CCCC4)c3c2)CC1,4,3
O=C(Nc1ccc(F)cc1)c1ccc(Cl)c(Cl)c1,-35,-3
COc1ccc(-n2nc3c(c2NC(=O)c2cccc(Br)c2)CSC3)cc1,45,100*
Cc1cc(C)n(-c2nc3c(c(=O)[nH]c(=O)n3C)n2CC(O)COc2ccccc2Cl)n1 (centres undefined),100*,14
Cc1ncc(CO)c2cc(C(=O)Nc3cc(Cl)ccc3Cl)c(=N)oc12,0,-1
CN(Cc1ccccc1)C(=O)c1ccc(CS(=O)(=O)Cc2ccc(Cl)cc2)o1,15,-13
COc1ccc(-c2nc(NCc3ccccc3)c3ccccc3n2)cc1OC,14,-1
CCOC(=O)N1CCc2nc(NC(=O)c3nc4ccccc4s3)sc2C1,36,0
O=C1NC(=O)N(Cc2ccc(F)cc2)C(=O)/C1=C\c1cc2c(cc1[N+](=O)[O-])OCO2,67*,3
COc1ccc2cc3cc(C(=O)Nc4cc(C)ccc4OC)oc3nc2c1,2,-3
CC1=C(C)C(=NS(=O)(=O)c2ccccc2)C=CC1=O,37,1
CCOC(=O)Cc1nc(-c2ccccn2)n[nH]1,98*,-6
O=C1OC(c2cccc(Br)c2)=N/C1=C/c1ccccc1[N+](=O)[O-],2,-5
COc1ccc(-c2c(C)[nH]n3c(=O)cc(-c4ccc([N+](=O)[O-])cc4)nc23)cc1,53*,-3
O=C1N=C(N2CCOCC2)S/C1=C\c1ccc(-c2ccccc2)o1,80*,-2
c1ccc2c(c1)ncn2CCN1CCOCC1,-5,-4
COC(=O)c1cc(Nc2ccccc2OC)c2cc(F)ccc2n1,-10,0
O=C(O)c1cc([N+](=O)[O-])c(C(=O)O)cc1Oc1cc(Cl)c(Cl)cc1Cl,-5,-5
O=C(Nc1ccc(-c2nc3ccccc3s2)cc1)c1ccccc1F,5,2
Cc1c2c(n(Cc3c(F)cccc3F)c1C(=O)NCc1ccccn1)CCCC2,17,-2
NC(=S)NN=Cc1ccccc1,nt,-10
